# Laboratory results: PubChem BioAssay AID624483 (NMMLSC, 2012)
# The campaign covered roughly 360,000 compounds. About 11,000 (3.1%) were called active. Not shown: some 2% with an inconclusive outcome. Rule as the data show it: active = fluorescence intensity above about 16000; inconclusive = no clear call, values can overlap the other calls; inactive = below that. The list comes from a sample in which actives are over-represented; it also holds similar structures and randomly drawn compounds.
# Test: counter-screen for toxin protease inhibitors: compound fluorescence, primary screen, artefact control for toxin protease inhibitor project, biochemical, multiplex microsphere, HTS (AID 624483)
# Conditions: compound autofluorescence counterscreen, microsphere flow cytometry; stronger effect = higher value
row,Compound,fluorescence intensity
1,O=C(NC1(C(F)(F)F)NC(=O)N(Cc2cccnc2)C1=O)c1ccccc1Cl (configuration not stated),21200 (active)
2,Cc1ccc(C(=O)O)c(NC=O)c1OCc1ccccc1,4160 (inactive)
3,CN(C)CCNC(=O)Nc1cccc(Cl)c1Cl,2400 (inactive)
4,COC(=O)[C@]12CCCCC=C1N(Cc1ccc(Cl)cc1Cl)C(=O)[C@H](CC(=O)NCc1cccc3ccccc13)C2,5890 (inactive)
5,CC1(C)CC(=O)C=C(c2ccccc2CO)C1=O,3370 (inactive)
6,CC(C)C[C@H]1CNC(=O)C(=O)N1C[C@@H]1CCCN1C[C@H](Cc1ccccc1)N1C[C@H](CC(C)C)N(CC2CCCCCC2)C(=O)C1=O,5660 (inactive)
7,N#Cc1ccccc1NC(=O)c1ccc2c(c1)OCO2,3490 (inactive)
8,CCOC(=O)Cc1csc(SCC(=O)NC(C)C23CC4CC(CC(C4)C2)C3)n1 (configuration not stated),9570 (inactive)
9,CCOC(=O)C1=C(CSc2nnnn2C)N(C)C(=O)NC1c1ccccc1 (configuration not stated),4330 (inactive)
10,CC(=O)Nc1cccc(-c2ccnc3c2CC(C)(C(=O)NCc2ccccc2)O3)c1 (configuration not stated),3920 (inactive)
11,Cc1ccccc1-n1c(C)cc(/C=C2\NC(=O)NC2=O)c1C,17400 (active)
12,CC(C)NC(=O)CSc1ccccc1C(=O)NCc1ccc2c(c1)OCO2,2170 (inactive)
13,CCOC(=O)[C@]12CCCC=C1N(Cc1ccc(Cl)cc1Cl)C(=O)[C@H](CC(=O)N1CCCCC1)C2,6000 (inactive)
14,CCCCC[C@H](C)N1C[C@@H](COCc2ccccc2)Oc2cc(N3CC[C@@H](N(C)C)C3)ccc2S1(=O)=O,5700 (inactive)
15,Cc1ccc(S(=O)(=O)NCc2nc3ccccc3c(=O)n2N)cc1,23000 (active)
16,CC(=O)Nc1cc(C(=O)O)ccc1S(=O)(=O)c1ccc(Cl)cc1,22400 (active)
17,NC(=O)c1sc2nc3c(c(-c4ccccc4)c2c1N)CCC3,24800 (active)
18,CCn1c(=O)cc(OCC(=O)NCCCN2CCN(c3cccc(Cl)c3)CC2)c2ccccc21,20500 (active)
19,Cc1ccc(Sc2ccc(NC(=O)c3ccc(F)cc3)cc2C#N)cc1,4940 (inactive)
20,CC(C)CC1C(=O)N(Cc2cn(Cc3ccco3)nn2)CCS(=O)(=O)N1Cc1ccc(-c2ccc(Cl)c(Cl)c2)cc1 (configuration not stated),3840 (inactive)
21,CC1(C(=O)NS(=O)(=O)c2ccccc2)CCN1C(=O)c1ccccc1 (configuration not stated),3830 (inactive)

row,Compound,fluorescence intensity
1,CCOc1ccc(CNC(=O)C2CCCN(c3nnc(C)c4c(C)n(-c5ccccc5)nc34)C2)cc1 (configuration not stated),9860 (inactive)
2,CCCCN(C=O)c1c(CC)nc2c(OCCC3CCCCC3)cccn12,3460 (inactive)
3,O=C(Nc1ccc(Cl)cn1)c1ccccc1-c1ccccc1,3610 (inactive)
4,Cc1ccccc1-c1nc(NC(C)C)nc2cc(-c3ccccc3)sc12,2960 (inactive)
5,N#Cc1ccc(-c2ccc3nccn3c2)cc1,3660 (inactive)
6,CCOC(=O)N1CCN(C(c2ccnc3ccccc23)c2nnnn2-c2c(C)cccc2C)CC1 (configuration not stated),5760 (inactive)
7,COc1ncnc2c1ncn2CCCNCCN1CCOCC1,3370 (inactive)
8,OC[C@@H]1CN(C2CCCC2)C[C@H](n2cnc3c(NC4CCC4)ncnc32)O1,2860 (inactive)
9,C=C(C)CNC(=S)Nc1ccc(S(=O)(=O)Nc2cnc3ccccc3n2)cc1,4200 (inactive)
10,CN(Cc1ccccc1)c1nc2c(c(=O)[nH]c(=O)n2C)n1CCSc1nc2ccccc2[nH]1,3450 (inactive)
11,O=c1cc(CN2CCCCCCC2)c2c(ccc3ccccc32)o1,5650 (inactive)
12,CC1(Oc2ccccc2-c2ccno2)CCN(Cc2ccc(-c3ccccc3)o2)C1 (configuration not stated),3970 (inactive)
13,CC(C)c1cc(C(N)=O)c(NC(=O)c2cccc(COc3ccc(Br)cc3)c2)s1,22100 (active)
14,O=C(Nc1cccnc1)c1noc2c1CCCCC2,24400 (active)
15,OC(c1ccc(Cl)cc1)c1ncc(-c2ccc(Cl)cc2)[nH]1 (configuration not stated),3850 (inactive)
16,CC[C@]12c3[nH]c4cc(CCC(=O)N(C)C)ccc4c3CCN1C(=O)[C@@H](CC(=O)NCCCn1ccnc1)C[C@@H]2C(=O)N1CCN(C(=O)C2CC2)CC1,3900 (inactive)
17,COC(=O)c1ccc2c(=O)n(CCN3CCOCC3)c(SCC(=O)Nc3cccc(OC)c3)nc2c1,5360 (inactive)
18,CCCCOc1ccc(CSC(=N)N)cc1[N+](=O)[O-],2600 (inactive)
19,NC(=O)c1c(NC(=O)CSc2nnc(-c3ccco3)n2N)sc2c1CCCC2,2490 (inactive)
20,CCOC(=O)Cc1ncccc1C(=O)Nc1ccc(OC)cc1,3720 (inactive)
21,CCc1nc2c(OCc3ccc(F)c(F)c3)cccn2c1N(C)C(=O)c1ccco1,3900 (inactive)

row,Compound,fluorescence intensity
1,COCCNC(=O)C1(C)CCCN(Cc2cccc(F)c2)C1 (configuration not stated),2750 (inactive)
2,COC(=O)c1cc(C)sc1NC(=O)CC1Nc2ccccc2NC1=O (configuration not stated),4220 (inactive)
3,CCOc1ccc(CCN2C(=S)N([C@@H](CC(C)C)CN3CCC[C@@H]3CN3C(=S)NC[C@@H]3Cc3ccc(O)cc3)C[C@@H]2Cc2ccc(O)cc2)cc1,6230 (inactive)
4,CSc1cccc(NC(=O)C2CCCN2S(=O)(=O)c2ccc3c(c2)CCC(=O)N3)c1 (configuration not stated),22100 (active)
5,CCn1c(CSc2nncn2-c2ccc(OC)cc2)nc2cc(S(=O)(=O)N(C)C)ccc21,20000 (active)
6,O=C(CN(CC1CCCO1)C(=O)CNS(=O)(=O)c1ccccc1)NCc1ccccc1 (configuration not stated),4900 (inactive)
7,CC1=C(C(=O)N2CCOCC2)CC(CC(=O)NCC2CCCCC2)C(=O)N1Cc1ccc(F)cc1 (configuration not stated),3780 (inactive)
8,CC(=O)Nc1cccc(-c2cc3nc(NCc4cccnc4)n(C)c(=O)c3s2)c1,3710 (inactive)
9,COCCn1nnnc1CN1CCC(NC(=O)Nc2cccc(OC)c2)CC1,24600 (active)
10,CC(C)CNC(=S)NNC(=O)c1nn(C)cc1Cl,8820 (inactive)
11,O=C(NCc1ccc2c(c1)OCO2)C1CCCN(S(=O)(=O)c2cccs2)C1 (configuration not stated),5650 (inactive)
12,CC1(C(=O)NS(=O)(=O)c2ccc(C#N)cc2)CCN1C(=O)c1ccc(C2CCCCC2)cc1 (configuration not stated),3450 (inactive)
13,O=C(NCCO)C(=O)NCC(c1ccc2c(c1)OCO2)N1CCN(c2ccc(F)cc2)CC1 (configuration not stated),5880 (inactive)
14,COc1ccc(N(CCC#N)S(=O)(=O)c2ccc(Cl)cc2)cc1,19700 (active)
15,COCCNc1nc(Nc2ccccc2Cl)c2sc(-c3ccccc3)cc2n1,3680 (inactive)
16,CC1=C(C(=O)Nc2ccc(Cl)cc2)C(c2ccco2)NC(=O)N1 (configuration not stated),21000 (active)
17,COc1cccc(-c2cc3nc(NCCOc4ccccc4Cl)n(C)c(=O)c3s2)c1,3580 (inactive)
18,CCOC(=O)c1sc(N)c(C#N)c1COC(=O)C1=COCCO1,4150 (inactive)
19,COc1cc(Cl)cc(C2NC(=O)NC(C)=C2C(=O)NCc2ccccc2)c1O (configuration not stated),6250 (inactive)
20,Cc1cc(CNCc2c(C(=O)N(C)Cc3ccccc3)nc3ccccn23)nn1C,2160 (inactive)
